LASV entry inh: inhibitors of Lassa virus binding or cell entry | 300,000 tested, 1.2% active | Potency, µM (series often up to 37.9 µM), for the others: top-dose activity change, negative = inhibition, usual class: inhibitors | AID 540256 | Lassa virus pseudotype entry inhibition, cell reporter; calls by dose curve; tested in HEK293 cells; note: potency is the fitted concentration of half-maximal effect; nearly all actives have a fitted effect of over 50% in size
FMDV antiviral: blocks foot and mouth disease virus | FMDV antiviral cell-based qHTS | Potency, µM (top dose mostly 57.9 µM), without a hit: at the highest dose activity change, negative = inhibition, usual class: inhibitors | 410,000 tested, 1.2% active | AID 1159524; calls by dose curve; tested in HEK293T cells; note: read-out not given here; potency is the fitted concentration of half-maximal effect; nearly all actives have a fitted effect of over 45% in size
HCMV inh: blocks human cytomegalovirus replication | HFF cells, HCMV-luciferase reporter, 72 h; hits give low values | 410,000 tested, 4.5% active | activity change, negative = inhibition, % at 57.5 µM; in the data active = activity change below about -60%; inconclusive = no clear call, values can overlap the other calls; inactive = above about -39%
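Human foreskin fibroblasts infected with luciferase-reporter HCMV at MOI 1 PFU/cell, compounds at two doses. Luciferase measured 72 h post infection; normalized to buffer-only basal and Salinomycin (10uM) controls.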
HCV inhibitor: blocks hepatitis C virus; Potency, µM (series often up to 41.8 µM), for the others: at the top dose activity change, negative = inhibition, hits mostly inhibitors; 340,000 tested, 3.4% active; Huh7.5.1 HCVcc-Cre infection, luciferase reporter, 44 h; note: potency is the fitted concentration of half-maximal effect
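Cells (1,000/well) were plated 4 h before compound, then infected with HCVcc-Cre virus (~0.5 moi). After 44 h further culture, infection was read as luciferase luminescence following a 15 min substrate incubation at room temperature.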
MARV entry inh: blocks Marburg virus binding to or entry into cells; 300,000 tested, 1.8% active; Marburg virus pseudotyped entry inhibition, cell reporter; AID 540276; Potency, µM (top dose mostly 37.8 µM), for inactives: at the highest dose activity change, negative = inhibition, most hits filed as inhibitors; calls by dose curve; tested in HEK293 cells; note: potency is the fitted concentration of half-maximal effect
Giardia FBPA inh: Giardia lamblia aldolase inhibition. A8B2U2. purified Giardia FBPA. Potency, µM (highest dose often 59.6 µM), inactives show at the top dose activity, negative = inhibition, hits mostly inhibitors. 290,000 tested, 0.71% active. AID 2451; note: potency is the fitted concentration of half-maximal effect; nearly all actives have a fitted effect of over 55% in size
Target sequence (A8B2U2 whole entry, looked up): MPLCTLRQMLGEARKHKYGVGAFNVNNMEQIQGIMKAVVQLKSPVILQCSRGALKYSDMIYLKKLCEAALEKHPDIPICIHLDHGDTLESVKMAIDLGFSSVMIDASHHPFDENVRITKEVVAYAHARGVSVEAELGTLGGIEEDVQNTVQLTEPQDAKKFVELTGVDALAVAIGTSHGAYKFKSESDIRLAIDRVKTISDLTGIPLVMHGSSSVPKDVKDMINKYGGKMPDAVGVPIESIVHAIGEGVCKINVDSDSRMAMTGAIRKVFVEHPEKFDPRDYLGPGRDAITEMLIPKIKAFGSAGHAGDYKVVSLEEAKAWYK
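Giardia FBPA (40 nM reagent) was preincubated 10 min at RT with compound (up to 57.5 uM final), then substrate plus GAPDH/TPI/NAD/arsenate coupling system with diaphorase/resazurin was added; resorufin fluorescence (525/598 nm) was read after 20 min.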
An asterisk follows results filed as active; [ ] = remark or other dose. This is a sample that favours compounds with a hit; in the whole collection about 8.3% have one here. Unless noted, calls come from the whole dose curve; as a rule, active = well fitted curve in the direction sought with a large enough effect; inconclusive = small, poorly fitted or top-dose-only effect, or another doubt; inactive = no such curve, though single readings can be large; an effect the other way counts as inactive or inconclusive. % is set by controls: 0 for no effect and ±100 for the full control effect.

Results for Oc1ccc(Br)cc1CNc1cccc2cccnc12 ?
LASV entry inh: inconclusive; FMDV antiviral: -4.3%; HCMV inh: -62.4*; HCV inhibitor: 14.3%; MARV entry inh: inconclusive; Giardia FBPA inh: -18.3%

Results for CCc1ccc(C(=O)c2cn(CC(=O)Nc3ccc4c(c3)OCO4)c3ccc(Cl)cc3c2=O)cc1 ?
LASV entry inh: 16.0%[46.1 µM]; FMDV antiviral: -18.2%; HCMV inh: -6.5; MARV entry inh: 11.1%[46.1 µM]

How did CCCN(CCC)c1cc(C)nc2nc(-c3ccc(C(C)(C)C)cc3)nn12 do in these assays?
LASV entry inh: 16.4%[46.1 µM]; FMDV antiviral: 8.7%; HCMV inh: -8.0; MARV entry inh: 0.9%[46.1 µM]

How did N#Cc1cccc(NC(=O)N2CCCC3(CCN(C(=O)c4cnccn4)CC3)C2)c1 do in these assays?
FMDV antiviral: -9.2%; Giardia FBPA inh: 1.8%

Results for CCN(Cc1ccccc1)S(=O)(=O)c1ccc(C(=O)N2CCN(c3nc4ccccc4s3)CC2)cc1 ?
LASV entry inh: -0.4%; FMDV antiviral: 10µM*; HCMV inh: -66.5*; HCV inhibitor: 10µM*; MARV entry inh: inconclusive; Giardia FBPA inh: 4.4%

How did CN(Cc1ccccc1)C(=O)C1CCN(S(=O)(=O)c2ccc3c(c2)oc(=O)n3C)CC1 do in these assays?
LASV entry inh: -1.4%[46.1 µM]; FMDV antiviral: 0.0%; HCMV inh: -7.9; MARV entry inh: 0.7%[46.1 µM]

What do the screens show for `CCc1nc2c(OCc3ccc(Cl)cc3)cccn2c1N(C)C(=O)c1ccccc1F`?
FMDV antiviral: -20.2%; HCMV inh: -62.7*

Results for O=C(c1cn(-c2ccccc2)nc1-c1ccccc1)N1CCN(c2ccccn2)CC1 ?
LASV entry inh: inconclusive; FMDV antiviral: 23.9%; HCMV inh: -18.9; HCV inhibitor: 10µM*; MARV entry inh: inconclusive; Giardia FBPA inh: -5.2%

Results for Cc1cc(C)c2[nH]c(=O)c(CN(CC3CCCO3)C(=S)Nc3ccccc3)cc2c1 (centres undefined) ?
LASV entry inh: -5.6%; FMDV antiviral: -8.5%; HCMV inh: -10.0; HCV inhibitor: 0.4%; MARV entry inh: inconclusive; Giardia FBPA inh: 0.5%

What do the screens show for `O=C(NCc1cccc(Cl)c1)NCc1noc2ccccc12`?
LASV entry inh: 1.2%[46.1 µM]; FMDV antiviral: 12.2%; HCMV inh: 2.8

What do the screens show for `COc1cc(NC(=O)c2cc([N+](=O)[O-])ccc2NC(=O)CN2CCN(c3ccccn3)CC2)cc(OC)c1`?
LASV entry inh: inconclusive; FMDV antiviral: -25.2%; HCMV inh: -12.2; HCV inhibitor: inconclusive; MARV entry inh: 8.91µM*

Results for COc1ccc(NC(=O)c2cc(-c3ccncc3)nc3ccccc23)c(OC)c1 ?
LASV entry inh: inconclusive; FMDV antiviral: -18.9%; HCMV inh: -5.6; HCV inhibitor: inconclusive; MARV entry inh: 5.62µM*

Results for Cc1cc(Nc2ccccc2F)n2nc(-c3ccccc3)nc2n1 ?
LASV entry inh: 3.7%[46.1 µM]; FMDV antiviral: -13.0%; HCMV inh: 6.0; MARV entry inh: 4.1%[46.1 µM]

Results for CCC1(c2ccc(OC)cc2)NC(=O)N(C)C1=O (centres undefined) ?
Giardia FBPA inh: 1.8%

How did CCN(CC)CCCNC(=O)c1ccc2c(Cl)c3c(nc2c1)CCCC3 do in these assays?
LASV entry inh: inconclusive; FMDV antiviral: -25.3%; HCMV inh: -88.2*; HCV inhibitor: inconclusive; MARV entry inh: inconclusive; Giardia FBPA inh: 4.8%

How did CCOC(=O)c1c(C)c(-c2ccccc2)n(CC(=O)Nc2cc(C)cc(C)c2)c1C do in these assays?
FMDV antiviral: -18.3%; HCMV inh: -96.8*; MARV entry inh: 21.1%[46.1 µM]

Results for COCCNc1ncnc2ccc(-c3cccc(OC)c3)cc12 ?
FMDV antiviral: -2.6%; Giardia FBPA inh: -0.3%

What do the screens show for `CCN(CC)c1ccc(C2NC(=O)c3ccccc3N2)cc1` (centres undefined)?
LASV entry inh: 6.31µM*; FMDV antiviral: 11.2µM*; HCMV inh: -25.0; HCV inhibitor: -19.4%; MARV entry inh: inconclusive

What do the screens show for `C=CCC1(O)C=CCC2C3C4C(OC(C)(C)C)C2C1C34` (centres undefined)?
MARV entry inh: inconclusive; Giardia FBPA inh: 0.0%[12.9 µM]

What do the screens show for `CCOc1ccc(/C=N/n2c(C3CCCCC3)n[nH]c2=S)cc1`?
FMDV antiviral: -15.4%; HCMV inh: -81.2*; HCV inhibitor: 11.2µM*; Giardia FBPA inh: 12.0%

Results for Cc1cccc(C(=O)OCC(=O)NC2CCCCCCC2)c1 ?
FMDV antiviral: 16.5%; HCMV inh: -63.8*; HCV inhibitor: -6.5%

Results for COc1cccc(NC(=O)N2CCN(c3nc(-c4cccc(OC)c4)cs3)CC2)c1 ?
FMDV antiviral: 31.6µM*; HCMV inh: -71.1*; HCV inhibitor: 11.2µM*; Giardia FBPA inh: -5.7%

Results for CN1/C(=C\C(=O)Nc2cccc(Cl)c2)C(C)(C)c2ccccc21 ?
LASV entry inh: -27.1%[46.1 µM]; FMDV antiviral: -14.6%; HCMV inh: inconclusive; HCV inhibitor: 31.6µM*; MARV entry inh: inconclusive; Giardia FBPA inh: -16.5%

Results for O=C(Nc1ccccc1)c1ccc(CN2CCc3ccccc3C2)cc1 ?
LASV entry inh: -2.8%[46.1 µM]; FMDV antiviral: -1.0%; HCMV inh: -67.1*; HCV inhibitor: inconclusive; MARV entry inh: inconclusive; Giardia FBPA inh: 4.7%

What do the screens show for `CC1CCCN(c2ccc(F)cc2N)C1` (centres undefined)?
LASV entry inh: inconclusive; FMDV antiviral: -5.6%; HCMV inh: -77.6*; HCV inhibitor: inconclusive; MARV entry inh: inconclusive; Giardia FBPA inh: -24.2%

Results for CCCCCC[N+](C)(C)CCSSCC[N+](C)(C)CCCCCC ?
FMDV antiviral: 3.3%; HCMV inh: 5.1; HCV inhibitor: 3.7%; Giardia FBPA inh: -13.9%

How did O=C1CCc2cc(S(=O)(=O)NCCC(=O)N3CCN(c4cccc(Cl)c4)CC3)ccc2N1 do in these assays?
LASV entry inh: inconclusive; FMDV antiviral: 15.8µM*; HCMV inh: inconclusive; HCV inhibitor: inconclusive; MARV entry inh: -7.5%; Giardia FBPA inh: 0.0%

What do the screens show for `CCOCCCn1c(SCc2nc3ccccc3s2)nc2ccccc2c1=O`?
LASV entry inh: inconclusive; FMDV antiviral: 0.0%; HCMV inh: -78.4*; HCV inhibitor: 11.2µM*; MARV entry inh: 7.08µM*; Giardia FBPA inh: 17.2%

How did COC(=O)CCC(=O)OC1(C)C(=O)C=C2C=C(C3CC3)N(Cc3ccc4c(c3)OCO4)C=C2C1=O (centres undefined) do in these assays?
FMDV antiviral: -9.9%; HCMV inh: 5.2; HCV inhibitor: -19.0%; MARV entry inh: 18.9%[14.2 µM]; Giardia FBPA inh: inconclusive

Screens as filed in PubChem BioAssay.
